Source: PubChem BioAssay AID1347081 (National Center for Advancing Translational Sciences (NCATS), 2019)
Records with an inconclusive call do not appear. Active and inactive are the calls of the source. The call rests on the fitted dose curve.

Test: qHTS for Inhibitors of the Functional Ribonucleoprotein Complex (vRNP) of Lassa (LASV) Arenavirus: Viability assay - alamar blue signal for LASV Confirmatory Screen
Conditions: LASV vRNP counter-screen cells; series mostly up to 53.9 µM

SMILES | Potency
O=C1Cc2cc(CCN3CCN(c4nsc5ccccc45)CC3)c(Cl)cc2N1 | inactive
CCc1cncnc1N1CCN(Cc2nc3ccc(C(F)(F)F)cc3[nH]2)CC1 | 12.5 µM (active)
S=C(NCc1ccc2c(c1)OCO2)N1CCN(c2ncnc3c2oc2ccccc23)CC1 | 8.85 µM (active)
Cc1cc2c(C(C)C)c(O)c(O)c(C=O)c2c(O)c1-c1c(C)cc2c(C(C)C)c(O)c(O)c(C=O)c2c1O | 21.7 µM (active)
CC(O)C(O)[C@H]1CNc2nc(N)[nH]c(=O)c2N1 (some centres undefined) | inactive
COc1ccc(Cc2nccc3cc(OC)c(OC)cc23)cc1OC | 13.7 µM (active)
CC1OC(=O)[C@@H](C(C)C)NC(=O)C(C(C)C)OC(=O)[C@H](C(C)C)NC(=O)C(C)OC(=O)[C@@H](C(C)C)NC(=O)C(C(C)C)OC(=O)[C@H](C(C)C)NC(=O)C(C)OC(=O)[C@@H](C(C)C)NC(=O)C(C(C)C)OC(=O)[C@H](C(C)C)NC1=O (some centres undefined) | 1.22 µM (active)
CC(=O)OCC(=O)[C@@]12N=C(C)O[C@H]1C[C@H]1[C@@H]3CCC4=CC(=O)C=C[C@]4(C)[C@@H]3[C@@H](O)C[C@@]12C | inactive
CCC1OC2(C)C(O)C(/C=C/C=C/C=C/c3oc(=O)cc(OC)c3C)OC1(C)C2OC(C)=O (centres undefined) | 0.109 µM (active)
CO/C=C(/C(=O)OC)c1ccccc1Oc1cc(Oc2ccccc2C#N)ncn1 | 31.4 µM (active)
CCOC(=O)OCC/C(SC(=O)OCC)=C(\C)N(C=O)Cc1cnc(C)nc1N | inactive
O=C(Nc1ccc([N+](=O)[O-])cc1Cl)c1cc(Cl)ccc1O | 2.17 µM (active)
Fc1ccc(CNc2ncnc3ccc(F)cc23)cc1 | 15.3 µM (active)
C=C(C)[C@H]1Cc2c(ccc3c2O[C@@H]2COc4cc(OC)c(OC)cc4[C@@H]2C3=O)O1 | 0.193 µM (active)
CC[C@@]1([C@@H]2O[C@@H]([C@H]3O[C@@](O)(CO)[C@H](C)C[C@H]3C)C[C@H]2C)CC[C@H]([C@]2(C)CC[C@]3(C[C@H](O)[C@@H](C)[C@@H]([C@@H](C)[C@@H](OC)[C@H](C)C(=O)O)O3)O2)O1 | 4.21 µM (active)
COc1cc2c(cc1OC)CC(=O)N(CCCN(C)C[C@H]1Cc3cc(OC)c(OC)cc31)CC2 | inactive
CN1C(C(=O)Nc2ccccn2)=C(O)c2ccccc2S1(=O)=O | inactive
COC(=O)c1nc(Cl)c(Cl)nc1N | 1.93 µM (active)
CNCCCC1c2ccccc2C=Cc2ccccc21 | 24.3 µM (active)
CC(O)(P(=O)(O)O)P(=O)(O)O | inactive
Cc1cccc(-c2[nH]c(C(C)(C)C)nc2-c2ccc3c(c2)OCO3)n1 | 4.85 µM (active)
O=c1[nH]c2ccccc2n1C1CCN(CCCC(c2ccc(F)cc2)c2ccc(F)cc2)CC1 | inactive
CCC(C)c1nccnc1OC (centres undefined) | inactive
O=c1ccc2ccc(O)c(O)c2o1 | inactive
